Source: PubChem BioAssay
Shown are actives, neighbours in structure and some others; about 7.5% of the full set was active somewhere.
Luc counter: counter-screen: inhibitors of Kinase-Glo firefly luciferase; Potency, µM (highest dose often 38.3 µM), for inactives: at the highest dose activity change, negative = inhibition, usual class: inhibitors; Kinase-Glo luciferase, ATP luminescence, 8 min; Q27757; 200,000 tested, 0.28% active; note: % is set by controls: 0 for no effect and ±100 for the full control effect; nearly all actives have a fitted effect of over 60% in size
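Inhibition of Kinase-Glo luciferase light generation was assessed at 10 uM ATP in pH 7.2 imidazole buffer, with luminescence measured after eight minutes at ambient temperature.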
ELG1 genotox: inducers of genotoxicity in HEK293T ELG1-luciferase cells | HEK293T ELG1-luciferase reporter, luminescence, 16 h | Potency, µM (doses to about 46 µM), for the others: at the highest dose activity change, positive = activation, hits mostly activators | 330,000 tested, 1.3% active | AID 504466; note: % of control where 0% means no effect; nearly all actives have a fitted effect of over 60% in size
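HEK293T cells expressing luciferase-tagged ELG1 were treated with compound or DMSO for 16 hr at 37°C. Luciferase activity was then read after 30 min with ONE-Glo at room temperature; rising signal flags genetic stress.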
Rab9 prom act: activators of Rab9 promoter; Potency, µM (top dose mostly 9.22 µM), for inactives: top-dose activation, negative = inhibition, usual class: activators; Huh7 Rab9 promoter-luciferase reporter, luminescence, 24 h; AID 485297; 320,000 tested, 2.8% active; note: % of control where 0% means no effect; nearly all actives have a fitted effect of over 60% in size
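Using Huh7 cells stably transfected with Rab9 promoter–luciferase, compounds were incubated 24 h at 37 °C, 5% CO2; luciferase luminescence was read 10 min after reagent addition.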
NPC1 promoter act: activates the NPC1 promoter | Huh7 NPC1 promoter luciferase reporter, 24 h | Potency, µM (series often up to 9.22 µM), for the others: top-dose activation, hits mostly activators | 320,000 tested, 2.4% active | AID 485313; note: % of control where 0% means no effect; nearly all actives have a fitted effect of over 60% in size
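Luminescence read-out of NPC1 promoter-driven luciferase in stably transfected Huh7 cells; compounds delivered in DMSO and left 24 h at 37C, 5% CO2, qHTS titration format.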
SMN2 splice enh: enhancers of SMN2 splice variant expression. 210,000 tested, 2.8% active. HEK293 SMN2-luciferase splicing reporter, luminescence, 30-36 h. Potency, µM (series often up to 46.1 µM), without a hit: at the top dose activity change, positive = activation, actives largely listed as activators; note: % of control where 0% means no effect; nearly all actives have a fitted effect of over 55% in size
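qHTS luciferase splicing reporter: luminescence rises when SMN2 exon 7 is included in transfected HEK293 cells. Compound exposure lasted 30-36 h at 37C, with 4.5 mM final sodium butyrate as control, followed by a ONE-Glo read.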
FLuc modulator: inhibits or activates purified firefly luciferase, miR-21 counter-screen; purified FLuc, Km substrates, luminescence inhibition; Potency, µM (doses to about 57.5 µM), without a hit: at the top dose activity change, negative = inhibition, usual class: inhibitors; 360,000 tested, 6.9% active;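 note: plate controls were vehicle for no effect and reference inhibitor for full effect; nearly all actives have a fitted effect of over 55% in size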
Target sequence (P08659 whole entry, looked up): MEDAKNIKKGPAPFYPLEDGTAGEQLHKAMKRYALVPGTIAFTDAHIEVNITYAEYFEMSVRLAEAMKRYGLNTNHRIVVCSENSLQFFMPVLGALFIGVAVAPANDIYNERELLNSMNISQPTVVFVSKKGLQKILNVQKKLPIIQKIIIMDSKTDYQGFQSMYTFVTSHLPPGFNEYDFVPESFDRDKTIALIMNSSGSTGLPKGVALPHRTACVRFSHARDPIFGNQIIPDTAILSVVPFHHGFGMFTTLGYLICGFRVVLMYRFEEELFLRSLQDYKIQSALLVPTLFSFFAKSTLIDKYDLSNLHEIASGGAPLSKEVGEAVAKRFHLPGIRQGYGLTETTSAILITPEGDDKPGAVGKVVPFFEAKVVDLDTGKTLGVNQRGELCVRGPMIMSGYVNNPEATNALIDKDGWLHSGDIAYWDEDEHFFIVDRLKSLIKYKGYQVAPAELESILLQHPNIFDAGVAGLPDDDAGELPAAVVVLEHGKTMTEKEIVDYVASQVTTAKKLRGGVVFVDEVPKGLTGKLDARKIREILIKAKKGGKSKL
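Purified P. pyralis luciferase (10nM final) with 10uM D-luciferin and 10uM ATP (Km levels) in 50mM Tris acetate pH 7.5, 10mM Mg acetate, 0.01% Tween-20, 0.05% BSA; qHTS 6-point titration, ~60 µM downward; luminescence read.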
Starred values were filed as active, the others as inactive; u = inconclusive; x = no result shown; [ ] = another dose, or the depositor's remark. Calls come from the whole dose curve; as a rule, active = well fitted curve in the direction sought with a large enough effect; inconclusive = small, poorly fitted or top-dose-only effect, or another doubt; inactive = no such curve, though single readings can be large; an effect the other way counts as inactive or inconclusive. Potency is the fitted concentration of half-maximal effect.

SMILES	Luc counter	ELG1 genotox	Rab9 prom act	NPC1 promoter act	SMN2 splice enh	FLuc modulator
CC(=O)O[C@H]1CC[C@H]2[C@@H]3CCC4=C[C@@H](C5SCCS5)[C@H](OC(C)=O)C[C@]4(C)[C@H]3CC[C@@]12C	-6%[7.66 µM]	x	x	x	-3%[9.22 µM]	x
O=C(Cc1c(O)c2ccccc2oc1=O)c1ccc(F)cc1	x	11%	u	u	x	3µM*
COc1ccc2nc(NC3=NCCN3)sc2c1	-13%	18µM*	2.5µM*	2.8µM*	10µM*	5.4µM*
O=C(N1CCOCC1)C1(c2ccccc2)CCNCC1	-1%[7.66 µM]	x	x	x	-13%[9.22 µM]	x
CC(=O)Nc1ccccc1C(=O)OCC(=O)c1ccc2ccccc2c1	-1%	-11%	x	26%	x	12µM*
CCc1cc2c(=O)n(C(C)C(=O)OC3CCCCC3)cnc2s1 (stereo not drawn)	3%	9.2µM*	u	u	11µM*	15µM*
COc1ccc(-c2nc3ccccc3c(=O)n2-c2nccs2)cc1	-5%	-1%	9%	1%	1%	24µM*
CCCCN1CC(O)=C(c2nc3ccccc3s2)C1=N	-2%	11%	u	u	5%	u
Cc1ccccc1Cn1cccc(C(=O)Nc2nc3ccccc3s2)c1=O	x	x	x	x	x	0.43µM*
O=C(O)C[C@H]1NCc2cc3ccccc3nc21	-2%[7.66 µM]	x	x	x	-3%[9.22 µM]	x
O=C1NC(=O)C(=Cc2ccc(-c3ccc(F)cc3O)o2)C(=O)N1	x	1%	-2%	-2%	x	13µM*
CC1(C)N=C(N)N=C(N)N1c1cccc(C(=O)Nc2ccc(S(=O)(=O)F)cc2)c1	-1%[7.66 µM]	x	x	x	3%[9.22 µM]	x
C=CCBr	x	x	x	x	-3%	x
COc1cc2c(cc1OC)[C@@]13CCN4CC5=CCO[C@H](CC(=O)O)[C@@H]([C@H]1N2)[C@H]5C[C@H]43	0%[7.66 µM]	x	x	x	5%[9.22 µM]	x
N[C@H](Cc1ccc2oc3cc(=O)c4ccccc4c-3nc2c1)C(=O)O	-4%[7.66 µM]	x	x	x	1%[9.22 µM]	x
O=C(Oc1ccc(Cl)c2ccccc12)N1CCCCC1	16%	u	5%	12%	2%	17µM*
O=C(CCn1c(=O)oc2ccccc21)N1CCC2(CC1)OCCO2	-3%	-1%	3%	9%	5%	-9%
CN(C)c1ccc(C(=O)c2ccc(N(C)C)cc2)cc1	-2%	23µM*	-4%	-12%	-18%	13µM*
c1ccc(CCN2CCCCCC2)nc1	-1%[7.66 µM]	x	x	x	-9%[9.22 µM]	x
C[C@H](CC(C#N)(c1ccccc1)c1ccccc1)N1CCCCC1	-2%[7.66 µM]	x	x	x	-16%[9.22 µM]	x
CCc1ccc(-c2nn(Cc3ccccc3)cc2C=O)cc1	-1%	u	1µM*	2.5µM*	14µM*	6.7µM*
O=C(Oc1c(Cl)cc(Cl)c2ccccc12)N1CCCCC1	-1%	u	0%	6%	-13%	u
Cc1ccc(C(=O)Nc2c(C(=O)Nc3ccc(C)c(C)c3)sc3nc(C)cc(C)c23)cc1	x	x	x	x	13µM*	11µM*
COc1ccc(-n2c(=S)[nH]c3c(sc(=S)n3-c3ccccc3)c2=O)c(OC)c1	x	0%	-3%	-7%	x	11µM*
CCN1C(=O)/C(=C\c2ccc([N+](=O)[O-])s2)C(=O)NC1=S	-12%	-13%	2%	-19%	-24%	8.5µM*
SMILES	Luc counter	ELG1 genotox	Rab9 prom act	NPC1 promoter act	SMN2 splice enh	FLuc modulator
C[C@H]1COC2=C1C(=O)C(=O)c1c2ccc2c1CCCC2(C)C	x	13%	14%	-2%	x	21µM*
O=C(CSCc1ccccc1)Nc1ccc2c(c1)OCO2	0%	u	3.2µM*	u	11%	15µM*
O=C(c1cc2ccccn2n1)N1CCC2(CC1)OCCO2	-1%	4%	-4%	-3%	-1%	5%
CN(C)c1ccccc1	x	x	x	x	-5%	x
O=c1c2ccccc2[se]n1-c1ccccc1	10µM*	5%	14%[46.1 µM]	-9%[46.1 µM]	-28%	6µM*
c1ccc2sc(NC3=NCCN3)nc2c1	-1%	-4%	u	u	u	u
CCOc1ccc2nc(NC(=O)c3cccn(Cc4ccc(C)cc4)c3=O)sc2c1	x	x	x	x	x	-6%
CNc1ccc2oc(C[C@@H]3OC4(CC[C@@H]3C)O[C@H]([C@@H](C)C(=O)c3ccc[nH]3)[C@H](C)C[C@H]4C)nc2c1C(=O)O (stereo partly drawn)	x	x	x	x	-104%	x
O=C(O)C(C(=O)O)P(=S)(S)c1ccccc1 (stereo not drawn)	-1%[7.66 µM]	x	x	x	1%[9.22 µM]	x
CN(C(=O)Oc1ccc(Cl)c2cccnc12)c1ccccc1	-5%	-3%	-1%	-2%	-16%	-8%
COc1ccc(NC(=O)CCCn2c(=O)oc3ccccc32)cc1Cl	0%	u	u	u	u	12µM*
N#CC(c1cccnc1)N1CCOCC1 (stereo not drawn)	x	-1%	2%	-3%	x	0%
Nc1c2c(nc3sc4c(c13)CCCC4)CCCCC2	-13%	14%	2.2µM*	2.8µM*	8.9µM*	1.9µM*
CCOc1ccccc1Oc1coc2cc(OC(=O)c3ccco3)ccc2c1=O	-5%	7%	-5%	0%	u	15µM*
O=C1C=CC(=O)C(Cl)=C1	-3%[39.9 µM]	x	x	x	x	x
OC(c1ccccc1)(c1ccccc1)C1CCCN1 (stereo not drawn)	-8%	u	3.2µM*	-37%	19%	12µM*
O=C1NC(=O)C(=Cc2ccc(Sc3ccccc3)o2)C(=O)N1	x	u	0%	1%	x	24µM*
O=C(O)C[C@H]1OCC=C2CN3CC[C@]45c6ccccc6N[C@@H]4[C@H]1[C@H]2C[C@H]35	0%[7.66 µM]	x	x	x	-5%[9.22 µM]	x
O=C(Nc1ccc(OC(=O)N2CCCCC2)cc1)N1CCOCC1	-7%	1%	2%	-5%	x	4%
CS(=O)(=O)O[C@H]1CN2CCC1CC2	-3%[7.66 µM]	x	x	x	-9%[9.22 µM]	x
ClC(Cl)(Cl)C(Cl)(Cl)Cl	x	x	x	x	21%	x
Cc1ccc(NC(=O)N(Cc2ccc3c(c2)OCO3)C2CCN(Cc3ccccc3)CC2)cc1C	x	x	x	x	x	-6%
COc1ccc(OC)c(N2C(=O)NC(=O)/C(=C/c3ccc([N+](=O)[O-])s3)C2=O)c1	u	-9%	-9%	-4%	u	17µM*
Cn1c(O)c(C2=NNC(c3ccc(Cl)cc3)C2)c(=O)n(C)c1=O (stereo not drawn)	x	-1%	2%	1%	x	9.5µM*
CCOc1ccc(C2CC(c3c(O)n(C)c(=O)n(C)c3=O)=NN2)cc1 (stereo not drawn)	x	3%	u	u	x	0.95µM*
COc1cc2cc(c1Cl)N(C)C(=O)C[C@H](OC(=O)C(C)C)[C@]1(C)O[C@@H]1[C@@H](C)[C@H]1C[C@](O)(NC(=O)O1)[C@@H](OC)/C=C\C=C(\C)C2	0%[7.66 µM]	x	x	x	-23%[9.22 µM]	x
COc1ccc(-c2nc(NC(=O)Cn3c(=O)oc4ccccc43)sc2C)cc1	2%	-9%	2%	2%	-33%	1%
O=C(CNC(=O)c1ccc(Cl)cc1)OCC(=O)c1ccc2c(c1)OCCO2	1%	-7%	2%	-2%	11%	21µM*
